Experiment [1] can be described thus: HepG2 liver cancer cell viability effects, profiling panel, resazurin fluorescence, 24 h, PK04 Diversity Set (AID 1172). Note: test concentration not given here. The following applies: higher = more signal. On the technique in general: The colour change of resazurin is a common sign of viable cells or microbes.
Experiment [2] in a line: basal S. cerevisiae growth modulation, no modifier, primary screen, OD600, strain BY4716, 24 h, basal condition (AID 1173). The following applies: OD600, 24 h, higher = more signal, called active from +8 up or from −8 down.
Experiment [3] in a line: MM1S myeloma cell viability, profiling panel, resazurin fluorescence, basal, 24 h, PK04 Diversity Set (AID 1174). Note: test concentration not given here. To be noted: higher = more signal, called active from +8 up or from −8 down.
The target in experiment [4] is Dihydroorotate dehydrogenase (quinone), mitochondrial (Plasmodium falciparum (isolate 3D7)) (UniProt Q08210). Kind of experiment: PfDHODH enzyme inhibitors, primary screen, biochemical, C-terminal His tag, absorbance 600 nm (AID 1175).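 Note: recombinant parasite enzyme with a five histidine tag at its C terminus; test concentration not given here.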 The following applies: DCIP absorbance 600 nm, higher = more signal, called active from +8 up or from −8 down.
Experiment [5] can be described thus: P. aeruginosa biofilm formation inhibitors, primary screen, strain PAO1, LB-PBS medium, absorbance 600 nm (AID 1176). Note: test concentration not given here. To be noted: P. aeruginosa PAO1 growth/biofilm, A600, 12 h; higher = more signal.
Experiment [6] can be described thus: S. cerevisiae RM11-1a growth modifiers, primary screen, strain RM11-1a, OD600, basal, 24 h (AID 1177).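 Note: cultures grown under basal conditions with no added stressor; test concentration not given here.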 The following applies: OD600, 24 h, higher = more signal, called active from +8 up or from −8 down.
A short description of experiment [7]: E. coli acrAB mutant growth effects, primary screen, E. coli filamentation inducers, strain DRC39, OD650, 24 h (AID 1178).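 Note: growth measured as culture turbidity by optical density at 650 nm; test concentration not given here.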 The following applies: higher = more signal, called active from +8 up or from −8 down.
Experiment [8] can be described thus: E. coli acrAB mutant growth effects, primary screen, E. coli filamentation inducers, strain DRC39, OD650, 48 h (AID 1179).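 Note: screen aims at cell division blockers that make cells filament.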 To be noted: E. coli DRC39 delta-acrAB growth, higher = more signal, called active from +8 up or from −8 down.
Experiment [9] can be described thus: RPMI8226 myeloma cell viability, profiling panel, resazurin fluorescence, basal, 24 h, PK04 Diversity Set (AID 1180).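 Note: RPMI8826 multiple myeloma cell line at 5000 cells per well; test concentration not given here.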 The following applies: higher = more signal.
Experiment [10] concerns the target E3 ubiquitin-protein ligase XIAP (Homo sapiens) (UniProt P98170). Kind of experiment: XIAP binders, primary screen, biophysical, small-molecule microarray, fluorescence 635 nm (AID 1181).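 Note: score merges 667 nm emission and signal to noise over triplicate slides.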 To be noted: small-molecule microarray binding, higher = more signal.

Calls of active or inactive are those of the source. Unless noted, the rule behind the calls is not given here.

Dihydroorotate dehydrogenase (quinone), mitochondrial (Plasmodium falciparum (isolate 3D7)), sequence (Q08210 whole entry, looked up): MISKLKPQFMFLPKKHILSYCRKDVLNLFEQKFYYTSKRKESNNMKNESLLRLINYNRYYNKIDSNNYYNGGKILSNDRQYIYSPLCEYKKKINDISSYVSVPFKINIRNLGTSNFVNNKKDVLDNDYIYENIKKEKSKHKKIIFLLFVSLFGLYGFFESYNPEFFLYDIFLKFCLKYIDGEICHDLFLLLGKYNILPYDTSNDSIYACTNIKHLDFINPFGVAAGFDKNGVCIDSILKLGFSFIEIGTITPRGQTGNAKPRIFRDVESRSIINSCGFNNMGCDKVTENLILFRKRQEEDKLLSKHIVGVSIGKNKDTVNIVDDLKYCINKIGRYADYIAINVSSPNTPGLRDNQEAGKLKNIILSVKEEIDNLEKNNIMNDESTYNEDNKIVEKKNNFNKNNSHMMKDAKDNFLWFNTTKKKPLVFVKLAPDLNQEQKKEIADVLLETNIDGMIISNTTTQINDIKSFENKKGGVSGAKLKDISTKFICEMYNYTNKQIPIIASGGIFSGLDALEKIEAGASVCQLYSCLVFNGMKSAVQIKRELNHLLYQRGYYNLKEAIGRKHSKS
E3 ubiquitin-protein ligase XIAP (Homo sapiens), sequence (P98170 whole entry, looked up): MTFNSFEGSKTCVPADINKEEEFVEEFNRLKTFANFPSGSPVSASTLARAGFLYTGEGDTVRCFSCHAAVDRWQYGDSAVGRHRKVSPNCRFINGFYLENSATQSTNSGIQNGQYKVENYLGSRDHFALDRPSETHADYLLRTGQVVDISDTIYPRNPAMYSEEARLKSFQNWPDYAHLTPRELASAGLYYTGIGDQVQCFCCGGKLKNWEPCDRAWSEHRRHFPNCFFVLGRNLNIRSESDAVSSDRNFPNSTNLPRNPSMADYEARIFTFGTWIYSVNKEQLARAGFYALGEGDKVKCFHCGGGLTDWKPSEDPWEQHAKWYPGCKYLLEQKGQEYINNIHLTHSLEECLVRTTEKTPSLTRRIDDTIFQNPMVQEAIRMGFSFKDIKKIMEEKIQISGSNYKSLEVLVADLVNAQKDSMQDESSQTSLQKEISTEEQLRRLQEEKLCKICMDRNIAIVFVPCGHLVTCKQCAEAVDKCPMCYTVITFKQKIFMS

With `COC(=O)[C@@]1(Cc2ccc(F)cc2)[C@H]2c3cc(C(=O)N(C)C)n(Cc4cc(F)cc5c4OCOC5)c3C[C@H]2CN1C(=O)c1ccccc1`, the z-score in experiment [1] was -0.933; in [2] it was 0.434 (inactive); in experiment [3], -1.73 (inactive); in experiment [5] it was 0.728 (inactive); in [6], -0.341 (inactive); in experiment [7], -0.462 (inactive). Besides, the z-score in experiment [8] is 0.164 (inactive); in experiment [9], -2.74. Besides, the values for the composite z-score in experiment [4] and in experiment [10] were -0.954 (inactive) and 0.476, respectively.

With `COC(=O)[C@@]1(Cc2ccc(OC)cc2)[C@@H]2C(=CC(=O)[C@H]2CC(=O)C(=O)N(C)C)CN1C(=O)c1ccccc1`, the z-score is -1.2 in [1]; 1.61 (inactive) in [2]; -2.16 (inactive) in experiment [3]; 2.16 (inactive) in experiment [5]; 0.625 (inactive) in [6]; -0.575 (inactive) in experiment [7]. Moreover, the z-score was -0.798 (inactive) in experiment [8] and -3.26 in [9]. The composite z-score in experiment [4] is -0.626 (inactive); in experiment [10], 0.22.

For `COc1ccc([Si](C)(C)[C@@H]2[C@@H](CC(=O)N3Cc4ccccc4C[C@H]3CO)O[C@]3(C(=O)N(C)c4ccccc43)[C@H]2C)cc1`, the z-score in experiment [1] was -1.35; in experiment [2] it was -2.33 (inactive); in experiment [3], -2.97 (inactive); in experiment [5], 1.81 (inactive); in experiment [6], 1.87 (inactive); in experiment [7], 1.21 (inactive). The results for the z-score in experiment [8] and in [9] were 0.403 (inactive) and -4.65, respectively. The composite z-score in [4] was 0.0586 (inactive); in experiment [10] it was -0.0095.

Turning to `CC=CC(O)C1C=CC2C(=O)N(c3ccccc3)C(=O)C2N1Nc1ccccc1F` (stereo not given), the z-score was -0.471 in [1]; -0.383 (inactive) in experiment [2]; -0.424 (inactive) in [3]; 1.21 (inactive) in experiment [5]; 0.503 (inactive) in experiment [6]; -0.382 (inactive) in experiment [7]. Further, the z-score in experiment [8] is -0.279 (inactive); in experiment [9], -0.788. Moreover, the composite z-score in experiment [4] was -0.813 (inactive); in experiment [10], 0.181.

`COCCOC(=O)N1C(=O)[C@@]2(c3cc(C#CC4=CCCCC4)ccc31)[C@H](c1ccccc1OCCO)N1[C@H](c3ccccc3)[C@H](c3ccccc3)OC(=O)[C@H]1[C@@H]2C(=O)Nc1nc2ccccc2s1`: the z-score in [1] was 0.322; in [2] it was 0.357 (inactive); in experiment [3], -0.774 (inactive); in [5] it was 1.63 (inactive); in [6] it was 1.12 (inactive); in experiment [7] it was -0.736 (inactive). Moreover, the z-score is -0.3 (inactive) in experiment [8] and -0.765 in experiment [9]. Moreover, the composite z-score is -0.291 (inactive) in [4] and 0.0304 in experiment [10].

For `COc1ccc([Si](C)(C)[C@H]2[C@H](CCn3cc([C@H](O)c4ccccc4)nn3)O[C@@]3(C(=O)N(Cc4ccc(N5C(=O)c6cccc7cccc5c67)cc4)c4ccccc43)[C@@H]2C)cc1`, the z-score was -0.0876 in experiment [1]; 0.0957 (inactive) in experiment [2]; -1.96 (inactive) in experiment [3]; 1.03 (inactive) in experiment [5]; 1.26 (inactive) in experiment [6]; 1.57 (inactive) in [7]. Also, the values for the z-score in [8] and in experiment [9] were 1.45 (inactive) and -0.761, respectively. Besides, the composite z-score is 0.468 (inactive) in experiment [4] and -0.031 in experiment [10].

With `O=C1O[C@@H](c2ccccc2)[C@@H](c2ccccc2)N2[C@@H](c3ccc(O)cc3)[C@]3(C(=O)Nc4ccc(C#CC5(O)CCCCCC5)cc43)[C@@H](C(=O)NC[C@H](O)c3ccccc3)[C@H]12`, the z-score was 0.677 in [1]; -0.263 (inactive) in experiment [2]; -0.418 (inactive) in [3]; 0.348 (inactive) in experiment [5]; 0.417 (inactive) in experiment [6]; -0.839 (inactive) in [7]. Moreover, the z-score in [8] is -0.938 (inactive); in experiment [9], -0.809. Besides, the composite z-score in [4] was 0.409 (inactive); in [10], -0.312.

As for `CCCCO[C@H]1C[C@H]2C(I)=C[C@@H]1C(=O)[C@]21CO1`, the z-score in experiment [1] is -0.0876; in experiment [2], -8.45 (active); in experiment [3] it was -0.67 (inactive); in experiment [5] it was 0.0481 (inactive); in [6] it was -1.31 (inactive); in experiment [7], -0.814 (inactive). The z-score is -1.05 (inactive) in experiment [8] and -0.0824 in experiment [9]. In addition, the composite z-score in [4] is -0.0864 (inactive); in [10], -0.255.

As to `COCCOC(=O)N1C(=O)[C@@]2(c3ccccc31)[C@H](C(=O)N1CCN(c3ncccn3)CC1)[C@H]1C(=O)O[C@H](c3ccccc3)[C@H](c3ccccc3)N1[C@@H]2c1ccc(O)cc1`, the z-score in experiment [1] was -0.0067; in experiment [2] it was 0.056 (inactive); in experiment [3], 0.439 (inactive); in experiment [5] it was 1.81 (inactive); in [6], 0.953 (inactive); in [7] it was -0.612 (inactive). Further, the z-score in experiment [8] was 0.075 (inactive); in [9], 0.434. Also, the composite z-score was -0.437 (inactive) in [4] and -0.222 in experiment [10].

On to `Cc1ccc(S[C@]2(C(=O)O)CC(=O)N(Cc3ccccc3Cl)[C@@H]2c2ccc(CO)cc2I)cc1`, for which the z-score in experiment [1] is 0.457; in [2] it was -3.19 (inactive); in [3] it was -3.07 (inactive); in [5], 1.15 (inactive); in experiment [6] it was -0.78 (inactive); in experiment [7], 0.0071 (inactive). In addition, the results for the z-score in experiment [8] and in experiment [9] were -0.26 (inactive) and -2.19, respectively. Further, the composite z-score is 0.297 (inactive) in experiment [4] and -0.0388 in [10].

For `O=C(NCC(F)(F)F)[C@@H]1c2ccccc2C(=O)N(Cc2ccccc2C(F)(F)F)[C@H]1c1ccc(CO)cc1`, the z-score is -0.0877 in experiment [1]; 0.0223 (inactive) in experiment [2]; -0.474 (inactive) in experiment [3]; 0.292 (inactive) in [5]; -0.246 (inactive) in experiment [6]; -0.308 (inactive) in [7]. Moreover, the z-score in [8] was 0.263 (inactive); in [9] it was -0.853. Besides, the composite z-score was -0.184 (inactive) in [4] and -0.184 in experiment [10].

In the case of `C=CCOC(=O)[C@H]1[C@@H]2C(=O)O[C@@H](c3ccccc3)[C@@H](c3ccccc3)N2[C@@H](c2ccc(OCCOC(=O)[C@@H]3C[C@@H]4C(=O)N5CCC[C@H]5C(=O)N4[C@@H]3c3ccc(O)cc3)cc2)[C@]12C(=O)Nc1ccc(I)cc12`, the z-score in experiment [1] is -0.384; in experiment [2] it was 1.04 (inactive); in [3], -0.996 (inactive); in experiment [5], 3.91 (inactive); in experiment [6], 1.08 (inactive); in [7], -0.102 (inactive). Further, the values for the z-score in experiment [8] and in [9] were 0.0802 (inactive) and -0.686, respectively. The values for the composite z-score in experiment [4] and in experiment [10] were -1.13 (inactive) and -0.083, respectively.

For `CC(C)N1C(=O)C[C@@](C(=O)NCCCN(C)C)(c2ccc([N+](=O)[O-])cc2)[C@H]1c1ccc(CO)cc1`, the z-score was 0.0314 in experiment [1]; -0.67 (inactive) in experiment [2]; -1.21 (inactive) in experiment [3]; 0.745 (inactive) in experiment [5]; -0.379 (inactive) in experiment [6]; -0.328 (inactive) in experiment [7]. The z-score is -1.02 (inactive) in experiment [8] and -0.198 in experiment [9]. Moreover, the composite z-score is 0.352 (inactive) in experiment [4] and -0.267 in [10].

(Values after PubChem BioAssay.)
